Results as given in PubChem BioAssay (EPA / NIEHS).
Inconclusive results are not listed. The source made the active and inactive calls. Rule for the calls, unless noted: active = hit-call score of the fitted dose curve at least 0.9, where 1 is the maximum; inactive = score below 0.9.

Tests used:
[1] = CCTE_Simmons_MITO_basal_resp_rate: CCTE's HepG2 Seahorse XF Respirometric Screening Assay at Basal Respiratory State, Simmons Lab (AID 2284001); conditions: actives raise or lower the signal
Method in brief: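 Readout is oxygen consumption rate after test compound injection, measured by Seahorse XF in HepG2 cells. Seven concentrations from 125 nM up to 100 uM final are tested, and activity in either direction is fitted against DMSO.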

[2] = CCTE_Simmons_MITO_inhib_resp_rate: CCTE's HepG2 Seahorse XF Respirometric Screening Assay at Inhibited Respiratory State [full ETC block], Simmons Lab (AID 2284006); conditions: actives raise or lower the signal
Method in brief: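 This endpoint is the respiration rate remaining after rotenone/antimycin A block, in HepG2 cells on a Seahorse XF96. Chemicals spanned 125 nM–100 uM final, in three biological replicates. OCR was read every 6 minutes for 72 minutes and compared with DMSO vehicle.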

[3] = CCTE_Simmons_MITO_viability: CellTiter-Glo Viability Assessment for CCTE's HepG2 Seahorse XF Respirometric Screening Assay [post-hoc], Simmons Lab (AID 2284007; active = hit-call score of the fitted dose curve at least 0.9, where 1 is the maximum;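 for AC50: cells exposed to chemical for 90 min before the ATP read; actives lower ATP signal relative to DMSO baseline meaning reduced viability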)
Method in brief: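 Luciferase-coupled ATP read-out after the Seahorse run: HepG2 cells treated 90 minutes with test chemical, 7-point series of 125 nM–100 uM final, in triplicate biological runs. Vehicle DMSO; dichlone as positive control over 8 concentrations.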

[4] = CCTE_Shafer_MEA_acute_spike_number: CCTE's Neural Acute Assay for Total Number of Spikes, Shafer Lab (AID 2284008);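 for AC50: curve fitted for decrease in spike count so AC50 reflects inhibitors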
Method in brief: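 Cortical neurons from rat, matured to DIV 13 or 15 on microelectrode arrays, are recorded at 37 C before and during 40-min exposure to 0.03-40 uM compound. Wells need >/= 10 active electrodes.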

[5] = CCTE_Shafer_MEA_acute_firing_rate_mean: CCTE's Neural Acute Assay for Mean Firing Rate, Shafer Lab (AID 2284009);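 note: analyzed for loss of signal so actives lower firing rate relative to DMSO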
Method in brief: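 Spontaneous spiking of primary rat cortical networks, DIV 13/15, 37 C. Compound 0.03-40 uM, n ≥3 wells; 40 min baseline vs 40 min treated. Endpoint fitted in loss-of-signal direction against DMSO.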

[6] = CCTE_Harrill_HTTr_Viability_MCF7: CCTE's 6-hour Cell Viability Assessment for the High-Throughput Transcriptomics (HTTr) Platform, in MCF-7 cells cultured in DMEM + 10% fetal bovine serum, Harrill Lab (AID 2284010)
Method in brief: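 Propidium iodide exclusion, imaged by high-content analysis, gauged viability after a six-hour exposure across eight concentrations. Cells were MCF-7 grown in DMEM with 10% fetal bovine serum; fits run in both directions against DMSO.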

[7] = CCTE_Harrill_HTTr_Apoptosis_MCF7: CCTE's 6-hour Apoptosis Assessment for the High-Throughput Transcriptomics (HTTr) Platform, in MCF-7 cells cultured in DMEM + 10% fetal bovine serum, Harrill Lab (AID 2284011)
Method in brief: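 Cells are dosed with test chemicals at eight concentrations and imaged 6 hours later for caspase-3/7 activity using a green fluorogenic detection reagent. Activity is fitted in both directions against DMSO controls.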

[8] = CCTE_Harrill_HTTr_CellCount_MCF7: CCTE's Cell Proliferation Assessment for the High-Throughput Transcriptomics (HTTr) Platform, Harrill Lab (AID 2284012; active = hit-call score of the fitted dose curve at least 0.9, where 1 is the maximum;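 note: cells exposed to compound for six hours; intended direction is loss of nuclei count meaning fewer cells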)
Method in brief: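 Cell count from high-content imaging of Hoechst-labeled nuclei serves as viability/growth readout. Chemicals were applied to MCF-7 cells in eight concentrations for six hours, with fitting in both directions relative to DMSO.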

[9] = CCTE_Shafer_MEA_acute_burst_number: CCTE's Neural Acute Assay for Single-Electrode Bursts, Shafer Lab (AID 2284013)
Method in brief: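 Burst totals were derived with adaptive spike detection (8x rms threshold) on filtered signals from rat cortical cultures; change relative to pre-treatment baseline after 40-min compound exposure (0.03-40 uM) was fitted in the negative direction against DMSO.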

[10] = CCTE_Shafer_MEA_acute_burst_duration_mean: CCTE's Neural Acute Assay for Mean Burst Duration, Shafer Lab (AID 2284014);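 note: hits are decreases in mean burst duration relative to DMSO controls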
Method in brief: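 Acute exposure of mature rat cortical networks (DIV 13 or 15) grown on microelectrode arrays to 0.03-40 uM compound. Mean burst duration compared with the 40-min pre-dose baseline over a 40-min post-dose recording at 37 C.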

[11] = target: Nucleoli Translocation, AR (gene 367) (UniProt P10275); test: UPITT_HCI_U2OS_AR_TIF2_Nucleoli_Antagonist: University of Pittsburgh U2OS Androgen Receptor-Transcriptional Intermediary Factor 2 (AR-TIF2) Antagonism High Content Imaging Assay for Nucleoli Translocation (AID 2283997; active = hit-call score of the fitted dose curve at least 0.9, where 1 is the maximum)
Method in brief: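 An antagonist-mode imaging screen: engineered U2OS (AR-RFP, TIF2-GFP) exposed to 20 uM compound, 0.2% DMSO. Activity reflects nucleolar red fluorescence change relative to DHT baseline.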

[12] = target: Ratio of Nucleoli Translocation and Cytoplasm, AR (gene 367) (UniProt P10275); test: UPITT_HCI_U2OS_AR_TIF2_Nucleoli_Cytoplasm_Ratio_Agonist: University of Pittsburgh U2OS Androgen Receptor-Transcriptional Intermediary Factor 2 (AR-TIF2) Agonism High Content Imaging Assay for Ratio of Nucleoli Translocation and Cytoplasm (AID 2284000; active = hit-call score of the fitted dose curve at least 0.9, where 1 is the maximum;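 note: hits raise the red nucleolar to cytoplasm ratio above vehicle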)
Method in brief: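 Primary screen at 20 uM final (0.2% DMSO), then triplicate confirmation and dose-response from 0.195 to 50 uM final (0.5% DMSO). Cells: U2OS with AR-RFP and TIF2-GFP. Endpoint is the nucleoli/cytoplasm red-fluorescence ratio, gain-of-signal vs DMSO.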

[13] = test system: DIO1 (gene 1733); test: CCTE_GLTED_hDIO1: CCTE's human Deiodinase 1 (DIO1) Inhibition Assay, Great Lakes Toxicology and Ecology Division (GLTED) Lab (AID 2283987; active = hit-call score of the fitted dose curve at least 0.9, where 1 is the maximum;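 note: isolated human DIO1 enzyme in a cell-free setup rather than cells; enzyme activity read as free iodide liberated from substrate via Sandell-Kolthoff colorimetry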)
Method in brief: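 Cell-free hDIO1 assay, triplicate plates. Absorbance of the Sandell-Kolthoff reaction reports enzyme-liberated iodide; iodinated chemicals or nitrite, iron and thiocyanate may interfere.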

[14] = target: Ratio of Nucleoli Translocation and Cytoplasm, AR (gene 367) (UniProt P10275); test: UPITT_HCI_U2OS_AR_TIF2_Nucleoli_Cytoplasm_Ratio_Antagonist: University of Pittsburgh U2OS Androgen Receptor-Transcriptional Intermediary Factor 2 (AR-TIF2) Antagonism High Content Imaging Assay for Ratio of Nucleoli Translocation and Cytoplasm (AID 2283999; active = hit-call score of the fitted dose curve at least 0.9, where 1 is the maximum;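 note: antagonists lower the DHT-driven ratio of nucleolar to cytoplasmic red signal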)
Method in brief: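 High-content imaging of red fluorescence ratio, nucleoli versus cytoplasm, in U2OS expressing AR-RFP and TIF2-GFP, fitted relative to DHT. Compounds tested once at 20 uM final, then 0.195 to 50 uM final in serial dilution.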

Measured: AC50

Sequence of Nucleoli Translocation, AR (gene 367) (P10275 whole entry, looked up): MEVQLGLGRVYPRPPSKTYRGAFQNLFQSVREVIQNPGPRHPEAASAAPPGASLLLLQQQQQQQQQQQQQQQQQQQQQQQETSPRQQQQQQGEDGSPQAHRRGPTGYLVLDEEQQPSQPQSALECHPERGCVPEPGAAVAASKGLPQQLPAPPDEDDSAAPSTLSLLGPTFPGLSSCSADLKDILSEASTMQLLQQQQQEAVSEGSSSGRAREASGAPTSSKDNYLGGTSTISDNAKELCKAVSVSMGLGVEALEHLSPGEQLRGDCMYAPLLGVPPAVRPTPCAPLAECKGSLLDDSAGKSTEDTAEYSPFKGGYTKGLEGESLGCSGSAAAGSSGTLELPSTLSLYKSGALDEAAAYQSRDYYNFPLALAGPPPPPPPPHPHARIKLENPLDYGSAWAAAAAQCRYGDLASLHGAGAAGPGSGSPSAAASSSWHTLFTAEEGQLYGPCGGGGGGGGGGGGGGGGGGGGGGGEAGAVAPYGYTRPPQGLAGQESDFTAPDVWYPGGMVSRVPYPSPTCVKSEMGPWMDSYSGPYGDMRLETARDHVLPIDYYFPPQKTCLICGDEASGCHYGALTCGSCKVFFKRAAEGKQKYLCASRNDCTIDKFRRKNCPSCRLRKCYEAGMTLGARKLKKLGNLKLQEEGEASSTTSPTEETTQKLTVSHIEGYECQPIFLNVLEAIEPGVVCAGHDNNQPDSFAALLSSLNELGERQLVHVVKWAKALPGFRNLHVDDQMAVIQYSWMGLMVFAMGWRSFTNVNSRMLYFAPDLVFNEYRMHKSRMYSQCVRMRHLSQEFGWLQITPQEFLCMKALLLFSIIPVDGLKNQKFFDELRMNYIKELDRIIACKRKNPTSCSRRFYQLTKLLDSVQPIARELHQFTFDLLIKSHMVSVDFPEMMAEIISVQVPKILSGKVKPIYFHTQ
Sequence of Ratio of Nucleoli Translocation and Cytoplasm, AR (gene 367) (P10275 whole entry, looked up): as above

Cn1c(-c2ccccc2)cc(-c2ccccc2)[n+]1C
active: [1] 41.9 µM | [4] 1.05 µM | [5] 1.05 µM | [9] 1.15 µM
inactive: [2] | [3] | [6] | [7] | [8] | [10]

CCCCC(C#N)(Cn1cncn1)c1ccc(Cl)cc1 (stereo not given)
inactive: [1] | [2] | [6] | [7] | [8]

CO/N=C(/C1=NOCCO1)c1ccccc1Oc1ncnc(Oc2ccccc2Cl)c1F
inactive: [3] | [6] | [7] | [8] | [9] | [10]
active: [1] 6.74 µM | [2] 6.67 µM | [4] 7.05 µM | [5] 7.18 µM

CC(C)(C)C(=O)C(Oc1ccc(Cl)cc1)n1cncn1 (stereo not given)
inactive: [2] | [3] | [6] | [7] | [8]
active: [1] 40.6 µM

CCNP(=S)(OC)O/C(C)=C/C(=O)OC(C)C (stereo not given)
active: [1] 37.9 µM
inactive: [2] | [3] | [6] | [7] | [8]

Cc1ccc(N=CN(C)C=Nc2ccc(C)cc2C)c(C)c1
active: [4] 0.126 µM | [5] 0.125 µM | [10] 4.21 µM
inactive: [1] | [2] | [6] | [7] | [8] | [9]

CCOP(=O)(OCC)Oc1nc(Cl)c(Cl)cc1Cl
inactive: [11] | [12] | [2] | [6] | [7] | [8] | [9]
active: [1] 29.6 µM | [3] 10.7 µM | [4] 3.95 µM | [5] 3.95 µM | [10] 0.00298 µM

COCC(C)N(C(=O)CCl)c1c(C)csc1C (stereo not given)
inactive: [2] | [3] | [6] | [7]
active: [1] 55.3 µM

CCCCOCN(C(=O)CCl)c1c(CC)cccc1CC
active: [13] 37.9 µM | [11] 19 µM | [14] 11 µM
inactive: [12] | [6] | [7] | [8]

COCc1cnc(C2=NC(C)(C(C)C)C(=O)N2)c(C(=O)O)c1 (stereo not given)
inactive: [11] | [12] | [6] | [7]

Nc1c(Cl)c(F)nc(OCC(=O)O)c1Cl
inactive: [14] | [12] | [1] | [2] | [4] | [5] | [6] | [7] | [8] | [9] | [10]

CC(C)C1(C)N=C(c2ncccc2C(=O)O)NC1=O (stereo not given)
inactive: [4] | [5] | [6] | [7] | [9] | [10]

CS(=O)(=O)c1cc(C(F)(F)F)ccc1C(=O)c1cnoc1C1CC1
inactive: [6] | [7] | [8]

CCC(C)n1c(=O)[nH]c(C)c(Br)c1=O (stereo not given)
inactive: [6] | [7] | [8]

CC1(C)C(C(=O)OC(C#N)c2cccc(Oc3ccccc3)c2)C1(C)C (stereo not given)
inactive: [4] | [5] | [6] | [7] | [8] | [9] | [10]

CCOc1nc(C(Cl)(Cl)Cl)ns1
inactive: [6] | [7] | [8]

CC(C)Nc1nc(Cl)nc(NC(C)C)n1
inactive: [6] | [7]

COc1cc(OC)nc(NC(=O)NS(=O)(=O)c2ncccc2OCC(F)(F)F)n1
inactive: [6] | [7]

C=C(C)CN(CC)c1c([N+](=O)[O-])cc(C(F)(F)F)cc1[N+](=O)[O-]
active: [4] 31.9 µM | [5] 31.9 µM
inactive: [6] | [7] | [9] | [10]

CCNC(=O)NC(=O)C(C#N)=NOC
inactive: [6] | [7] | [8]

CC(C)Oc1cccc(NC(=O)c2ccccc2C(F)(F)F)c1
inactive: [6] | [7] | [8]

O=c1n(Cl)c(=O)n(Cl)c(=O)n1Cl
inactive: [6] | [7]

CC1(C)CON(Cc2ccccc2Cl)C1=O
inactive: [6] | [7]

CCCC(=NOCC)C1=C(O)CC(CC(C)SCC)CC1=O (stereo not given)
active: [4] 11.1 µM | [5] 11.1 µM | [10] 31 µM
inactive: [6] | [7] | [9]

Cc1cc(C)nc(Nc2ccccc2)n1
inactive: [6] | [7]

COC(=O)NS(=O)(=O)c1ccc(N)cc1
inactive: [6] | [7] | [8]

COP(=O)(OC)O/C(C)=C/C(=O)N(C)C
inactive: [6] | [7]

Cc1nc(N(C)C)nc(OC(=O)N(C)C)c1C
inactive: [4] | [5] | [6] | [7] | [9] | [10]

CS(=O)(=O)c1ccc(C(=O)C2C(=O)CCCC2=O)c([N+](=O)[O-])c1
inactive: [6] | [7] | [8]

COP(=S)(OC)Oc1ccc([N+](=O)[O-])c(C)c1
inactive: [6] | [7] | [8]

CN/C(=N\[N+](=O)[O-])NCc1cnc(Cl)s1
inactive: [4] | [5] | [6] | [7] | [8] | [9] | [10]

CC(C)NC(=O)N1CC(=O)N(c2cc(Cl)cc(Cl)c2)C1=O
inactive: [6] | [7]

COc1cc(Cl)c(OC)cc1Cl
inactive: [6] | [7]

CSC(=O)c1c(C(F)F)nc(C(F)(F)F)c(C(=O)SC)c1CC(C)C
inactive: [6] | [7]

CNC(=O)Oc1cccc2ccccc12
inactive: [4] | [5] | [6] | [7] | [10]

Nc1c(Cl)c(Cl)nc(C(=O)O)c1Cl
inactive: [6] | [7] | [8]

N#Cc1c(Cl)cccc1Cl
inactive: [6] | [7]

CC(C)N1C(=O)c2ccccc2NS1(=O)=O
inactive: [4] | [5] | [6] | [7] | [8] | [9] | [10]

O=C(Nc1ccccc1-c1ccc(Cl)cc1)c1cccnc1Cl
inactive: [4] | [5] | [6] | [7] | [8] | [9] | [10]

Clc1nc(Cl)nc(Nc2ccccc2Cl)n1
inactive: [4] | [5] | [6] | [7] | [8] | [9] | [10]

Nc1cnn(-c2ccccc2)c(=O)c1Cl
inactive: [6] | [7]

O=C(O)c1c(Cl)ccc2cc(Cl)cnc12
inactive: [6] | [7]

N#CN=C1SCCN1Cc1ccc(Cl)nc1
inactive: [4] | [5] | [6] | [7] | [9] | [10]

CNC(=O)N(C)c1nnc(C(C)(C)C)s1
inactive: [6] | [7]

O=P(O)(O)CCCl
inactive: [6] | [7]

COC(=O)NC(=S)Nc1ccccc1NC(=S)NC(=O)OC
inactive: [6] | [7] | [8]

CN=C=S
inactive: [6] | [7]
